Results with a measured potency or affinity are listed apart.
Experiments:
Klebsiella pneumoniae = settings: Concentration 32 ug.mL-1;; ASSAY_TEST Inhibition of Bacterial Growth; detection method Absorption (OD600); MEDIA CAMHB; plate type 384well; NBS; CORNING #3640; time 18 hr
Candida albicans = settings: Concentration 32 ug.mL-1; ASSAY_TEST Inhibition of Fungal Growth; detection method Absorption (OD530)
Cryptococcus neoformans = settings: Concentration 32 ug.mL-1; ASSAY_TEST Inhibition of Fungal Growth; detection method Resazurin; Absorption (OD600-OD570); plate type 384well; NBS; CORNING #3640

| SMILES | Inhibition (Klebsiella pneumoniae) | Inhibition (Candida albicans) | Inhibition (Cryptococcus neoformans) |
| --- | --- | --- | --- |
| COC(=O)c1ccc(NC(=O)Cn2nc3ccc(S(=O)(=O)c4ccccc4)nn3c2=O)cc1 | 3.88% | 1.43% | -5.62% |
| CCCCN(CC)c1ccc2nnc(CCc3nc(-c4ccc5c(c4)OCO5)no3)n2n1 | 3.82% | 3.29% | -4.25% |
| CCc1nnc2c(S(=O)(=O)N(Cc3cccc(C)c3)c3cccc(Cl)c3)cccn12 | 3.49% | 3.58% | -6.66% |
| Cc1ccc(-n2ccn3c(=O)n(Cc4cccc(F)c4)nc3c2=O)cc1C | 5.72% | 0.74% | -14.54% |
| O=C(Cn1nc2c(Sc3cccc(F)c3)nccn2c1=O)N1CCN(c2ccccc2)CC1 | 4.19% | 0.68% | -2.85% |
| CC(C)CCn1c(=O)c2sccc2n2c(=O)n(Cc3ccccc3Cl)nc12 | 16.14% | -1.94% | -23.98% |
| Cc1cccc(NC(=O)Cn2nc3nc(N4CCCCCC4)ccn3c2=O)c1C | 16.3% | 1.23% | -8.73% |
| Cc1nnc2c(SCC(=O)Nc3ccc(Br)cc3F)nc3ccccc3n12 | 10.56% | 0.1% | -6.82% |
| Cc1c(Cl)cccc1-n1ccn2c(=O)n(Cc3ccc(F)cc3)nc2c1=O | -1.56% | 6.3% | -16.32% |
| COc1ccc(CNC(=O)Cn2nc3c(N4CCN(c5ccccc5C)CC4)nccn3c2=O)cc1 | -11.16% | 37.75% | -4.67% |
| CCCCc1ccc(NC(=O)Cn2nc3c(SC4CCCCC4)nccn3c2=O)cc1 | 1.99% | 20.8% | -5.76% |
| CCCCN(C)c1ccc2nnc(CCc3nc(-c4cc(OC)cc(OC)c4)no3)n2n1 | 6.4% | 9.61% | -5.17% |
| COc1ccc(N(Cc2ccc(Cl)cc2)S(=O)(=O)c2ccc3nncn3c2)cc1 | 10.04% | 4.11% | -7.19% |
| COc1cccc(CN(c2ccc(F)cc2)S(=O)(=O)c2cccn3cnnc23)c1 | -0.69% | -0.06% | -1.54% |
| COC(=O)c1ccc(NC(=O)Cn2nc3c4cc(-c5ccc(F)cc5)nn4ccn3c2=O)cc1 | 11.64% | 3.5% | -12.29% |
| Cc1ccc(NC(=O)CSc2nnc3c(=O)n(-c4ccc(C)c(C)c4)ccn23)c(Cl)c1 | 12.06% | 0.25% | -10.04% |
| N#Cc1cccc(NC(=O)Cn2nc3c(Oc4ccccc4)nccn3c2=O)c1 | 7.41% | 1.17% | -6.48% |
| COc1ccccc1NC(=O)CSc1nnc2c(=O)n(-c3ccc(C)c(C)c3)ccn12 | 7.95% | 1.21% | -7.82% |
| O=C(Cn1nc2c(SC3CCCCC3)nccn2c1=O)Nc1ccc(Br)cc1 | 6.54% | 6.38% | -23.31% |
| COc1ccc(NC(=O)Cn2nc3ccc(SCc4ccc(Cl)cc4)nn3c2=O)cc1 | 1.71% | 48.76% | -13.57% |

| SMILES | Inhibition (Klebsiella pneumoniae) | Inhibition (Candida albicans) | Inhibition (Cryptococcus neoformans) |
| --- | --- | --- | --- |
| COc1cccc(CSc2nnc3c(=O)n(-c4ccc(Br)cc4)ccn23)c1 | 8.64% | 19.07% | -13.83% |
| Cc1ccc(-c2cc3c4nn(CC(=O)Nc5ccc(Cl)cc5)c(=O)n4ccn3n2)cc1C | -7.29% | 11.19% | -17.93% |
| COc1cccc(-n2ccn3c(SCC(=O)Nc4ccc5c(c4)OCCO5)nnc3c2=O)c1 | 14.27% | 3.13% | -26.1% |
| Cc1ccc(CNC(=O)Cn2nc3ccc(SC4CCCCC4)nn3c2=O)cc1 | 11.36% | 13.29% | -15.57% |
| Cc1ccc(C)c(NC(=O)Cn2nc3ccc(-c4ccccc4)nn3c2=O)c1 | 5.6% | 1.64% | -11.25% |
| O=c1c2nnc(SCc3ccc(Cl)cc3)n2ccn1-c1ccc(F)cc1 | 9.2% | 1.38% | -5.79% |
| Cc1ccc(N(Cc2cccc(C)c2)S(=O)(=O)c2cccn3c(C)nnc23)cc1 | 5.17% | 4.46% | -6.62% |
| CCC(Sc1nnc2c(=O)n(-c3ccc(F)cc3)ccn12)C(=O)Nc1cc(OC)cc(OC)c1 (stereo not given) | 12.14% | -0.61% | -13.06% |
| COC(=O)c1ccc(NC(=O)Cn2nc3ccc(SCc4ccc(Cl)cc4)nn3c2=O)cc1 | 3.21% | 46.24% | -5.53% |
| Cc1ccc(-c2ccc3nn(CC(=O)N4CCN(c5ccccc5F)CC4)c(=O)n3n2)cc1C | 9.79% | 0.84% | -7.8% |
| COc1ccc(-c2cc3c4nn(CC(=O)Nc5ccc(C)cc5C)c(=O)n4ccn3n2)cc1 | 11.47% | 2.57% | -20.53% |
| CCC(C)NC(=O)CCn1c(=O)c2ccccc2n2c(=O)n(CC(=O)NCc3cccs3)nc12 (stereo not given) | 12.47% | 0.11% | -24.13% |
| O=c1c2sccc2n2c(=O)n(Cc3ccc(Br)cc3)nc2n1CCc1ccccc1 | -2.03% | 27.87% | -16.22% |
| CSc1ccc(CNC(=O)Cn2nc3c(Oc4ccc(C)cc4)nccn3c2=O)cc1 | -2.38% | 4.95% | -4.29% |
| CCCc1nnc2c(=O)n(CC(=O)Nc3cccc(C#N)c3)c3ccccc3n12 | 0.67% | -0.31% | -17.76% |
| O=C(Cn1nc2c3cc(-c4ccccc4)nn3ccn2c1=O)N1CCN(c2ccccc2F)CC1 | 9.85% | 1.75% | -28.45% |
| CCCc1nnc2c(=O)n(CC(=O)Nc3ccc(C#N)cc3)c3ccccc3n12 | 0.24% | 1.16% | -7.04% |
| CCOC(=O)c1ccccc1NC(=O)Cn1nc2c(Oc3cccc(C)c3C)nccn2c1=O | 7.42% | 0.56% | -7.85% |
| Cc1ccc(C)c(Cn2nc3c(=O)n(-c4cccc(Cl)c4C)ccn3c2=O)c1 | 3.77% | 2.62% | -13.68% |
| CCc1ccc(N(Cc2cccc(F)c2)S(=O)(=O)c2cccn3c(C)nnc23)cc1 | 8.24% | 0.68% | -10.22% |

| SMILES | Inhibition (Klebsiella pneumoniae) | Inhibition (Candida albicans) | Inhibition (Cryptococcus neoformans) |
| --- | --- | --- | --- |
| CC(C)CCn1c(=O)c2sccc2n2c(=O)n(CC(=O)NC(C)C)nc12 | 5.25% | -0.52% | -18.15% |
| Cc1cc2nn(CC(=O)Nc3cc(F)ccc3F)c(=O)n2c(Nc2ccc(C)c(F)c2)n1 | 8.03% | 1.75% | -8.46% |
| Cc1ccc(-c2ccc3nnc(CCC(=O)NCc4cccc(Br)c4)n3n2)cc1C | -2.24% | 4.88% | -4.39% |
| O=c1c2sccc2n2c(=O)n(Cc3ccc(F)cc3)nc2n1Cc1cccs1 | 10.32% | 43.23% | -26.83% |
| COc1ccc(CN(c2ccc(C(C)C)cc2)S(=O)(=O)c2cccn3cnnc23)cc1 | 7.8% | 1.9% | -7.62% |
| Cc1cccc(CN(c2ccc(C(C)C)cc2)S(=O)(=O)c2cccn3c(C)nnc23)c1 | 9.59% | 3.05% | -9.59% |
| CCc1ccc(Cn2c(=O)c3sccc3n3c(=O)n(Cc4c(F)cccc4Cl)nc23)cc1 | 5.71% | 1.83% | -25.59% |
| CCc1ccc(Cn2c(=O)c3sccc3n3c(SCc4cccc(C(F)(F)F)c4)nnc23)cc1 | 8.34% | 1.88% | -21.14% |
| COc1ccc(NC(=O)c2ccc3nn(CC(=O)Nc4cc(Cl)ccc4OC)c(=O)n3c2)cc1 | 1.5% | 2.28% | -8.79% |
| COc1cccc(-n2ccn3c(SCc4ccccc4Cl)nnc3c2=O)c1 | 8.33% | 2.81% | -13.51% |
| Cc1cc(Nc2ccc(F)cc2)nc2nn(Cc3cccc(C#N)c3)c(=O)n12 | 10.49% | 2.04% | -10.7% |
| O=C(Cn1nc2c3cc(-c4ccc(F)cc4)nn3ccn2c1=O)NCc1ccccc1Cl | 7.72% | 20.13% | -27.16% |
| CCCCOc1ccc(-c2cc3c4nnc(SCC(=O)Nc5cccc(C)c5C)n4ccn3n2)cc1 | 1.05% | -0.05% | -18.62% |
| Cc1cc(C)cc(NC(=O)Cn2nc3ccc(-c4ccc(C)c(C)c4)nn3c2=O)c1 | 5.54% | 21.88% | -18.49% |
| CCCCOc1ccc(-c2cc3c4nnc(SCC(=O)N(C)c5ccc(F)cc5)n4ccn3n2)cc1 | 3.98% | 15.18% | -9.29% |
| CSc1cccc(NC(=O)Cn2nc3c(Sc4ccc(C)cc4C)nccn3c2=O)c1 | -1.53% | 2.24% | -22% |
| C=Cc1ccc(CSc2nnc3c(=O)n(-c4ccc(Br)cc4)ccn23)cc1 | 3.16% | 0.16% | -7.54% |
| CCC(C)NC(=O)Cn1nc2n(CCC(C)C)c(=O)c3sccc3n2c1=O (stereo not given) | 0.17% | -2.39% | -17.2% |
| COc1ccc(Cl)cc1NC(=O)Cn1nc2ccc(Sc3ccccc3)nn2c1=O | 0.86% | 45.02% | -15.66% |
| O=C(Cn1nc2c3sc(N4CCCC4)nc3ncn2c1=O)Nc1ccc(C(F)(F)F)cc1 | 13.17% | 1.98% | -9.31% |

— ChEMBL document CHEMBL4513146, “CO-ADD screening of Karazin Kharkiv National University (Ukraine) compounds”
